Source: PubChem BioAssay AID2641 (National Center for Advancing Translational Sciences (NCATS), 2010)
Several values for one entry are separate records, joined by “and”; a condition that tells them apart may be missing. Identical values can stand only once. Activity calls are given as the source filed them. How the calls were made is not given here.

Biological target: Lysosomal alpha-glucosidase (Homo sapiens) (UniProt P10253)
Experiment: qHTS Assay for Inhibitors of Human alpha-Glucosidase as a Potential Chaperone Treatment of Pompe Disease: Stabilizers of Alpha-Glucosidase Under Thermal Denaturation Conditions
Settings: Recombinant GAA thermal denaturation, residual activity over time, stronger effect = higher value; at 0.31 µM unless noted
Description: NIH Chemical Genomics Center [NCGC]
NIH Molecular Libraries Probe Production centers Network [MLPCN]
Assay Submitter (PI): Wei Zheng
Alpha-glucosidase is responsible for hydrolysis of terminal, non-reducing 1,4-linked alpha-D-glucose residues with release of alpha-D-glucose. It is a lysosomal hydrolase that is required for the degradation of a small percentage (1-3%) of cellular glycogen in human. Deficiency of this enzyme results in glycogen-storage disease type II (GSDII), also referred to as Pompe disease, an autosomal recessive disorder. Structurally normal glycogen is accumulated in lysosomes and cytoplasm in affected patients, primarily in muscle tissues. Excessive glycogen storage within lysosomes may interrupt normal functioning of other organelles and leads to cellular injury. In turn, this leads to enlargement and dysfunction of the entire organ involved (eg, cardiomyopathy and muscle weakness).
It has reported that the improper folding and trafficking of alpha-glucosidase resulting from the genetic mutations may account for a significant number of Pompe patients. […] We optimized this alpha-glucosidase assay in 1536-well plate format for identifying the novel small molecule inhibitors with the structures other than the sugar analogs in order to develop the new pharmacological chaperones.
This assay involves heating purified alpha-glucosidase (Myozyme) in the presence of inhibitors to observe potential stabilization of the enzyme. This binding assay is an indirect measure of chaperone activity, as stabilization may imply proper folding and trafficking of the enzyme to its functional site. Alpha-glucosidase was pre-incubated with only DMSO or 50x IC50 of compound before being exposed to 68 °C heat inactivation. The heating was measured over time, and it was observed that untreated alpha-glucosidase lost more of its activity over time than enzyme treated with compounds.
Temperature Denature Protocol for alpha-Glucosidase
Assay buffer: 50 mM citric acid (titrated with potassium phosphate to pH 5.0), 0.01% Tween-20
1. Prepare 80X solution alpha-glucosidase solution (3.2 nM*80=[…]) in assay buffer.
2. Divide solution into separate 1.5 ml tubes.
3. For each compound, add 50X IC50:
50x IC50 1-DNJ […]
50x IC50 of the […]
4. Incubate 10 min RT after compound addition.
5. Distribute 10 ul from each tube into PCR tubes.
6. Time course of heating: Heat solutions at 68C for 60 min, taking a set of tubes out at 10, 20, 30, 45, and 60 min, while keeping one set on ice whole time.
7. After heating, take out tubes and place on ice for a minimum of 5 min.
8. Transfer 10 ul solution to 790 ul (1:80 dilution) buffer in 1.5 ml tube.
9. Vortex and take three 20 ul aliquots and put in 384 plate.
10. Add 20 ul substrate solution to each well (100 uM 4-methylumbelliferyl alpha-D-glucopyranoside).
12. Add 25 ul stop solution (1 M NaOH, 1 M glycine pH 10).
13. Detect the assay plate in a ViewLux plate reader (PerkinElmer) with Ex=365 nm and Em=440nm.

Residual activity vs control after 60 min heating, active:
O=Cc1ccc(N2CCN(S(=O)(=O)c3ccc4c(c3)CC(=O)N4)CC2)cc1 299%
OCC1NCC(O)C(O)C1O (stereo not drawn) 421% [at 0.016 µM]
O=C1Cc2cc(S(=O)(=O)N3CCN(c4ccc([N+](=O)[O-])cc4)CC3)ccc2N1 464%
CC(=O)c1ccc(N2CCN(S(=O)(=O)c3cc4c(cc3Cl)NC(=O)C4)CC2)cc1 675%
N#Cc1ccc(N2CCN(S(=O)(=O)c3ccc4c(c3)CC(=O)N4)CC2)cc1 480%
O=C1Cc2cc(S(=O)(=O)N3CCN(c4ccc(O)cc4)CC3)ccc2N1 170%
O=C1Cc2cc(S(=O)(=O)N3CCN(c4ccc(C(=O)O)cc4)CC3)ccc2N1 302%
CC(=O)c1ccc(N2CCN(S(=O)(=O)c3ccc4c(c3)CC(=O)N4)CC2)cc1 909% and 724% and 584%
